# Most compounds without a hit are left out; they make up all but 10% or so of the library.
# HEK293 tox – HEK 293 cell cytotoxicity. Potency, µM (series often up to 115 µM), for the others: at the top dose activity change, negative = cytotoxicity, most hits filed as inhibitors. AID 1345083. HEK 293 viability, ATP luminescence (CellTiter-Glo), 48-72 h. hit rate 6.6% among 94,000; further: nearly all actives have a fitted effect of over 60% in size
#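 Read-out: CellTiter-Glo ATP luminescence. Cells: HEK 293, 250 cells/well. Exposure: 48 or 72 hr, 37 degree Celsius.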
# NIH3T3 tox – cytotoxic compounds in NIH 3T3 cells | Potency, µM (titrated, usually from 96.7 µM), for inactives: top-dose activity change, negative = cytotoxicity, actives largely listed as inhibitors | hit rate 4.3% among 94,000 | AID 1345082 | NIH 3T3 viability, CellTiter-Glo ATP luminescence, 48-72 h; further: nearly all actives have a fitted effect of over 55% in size
#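 Viability of NIH 3T3 cells after 48 or 72 hr compound treatment at 37 °C was assessed by CellTiter-Glo, with luminescence imaged following a 10 min room-temperature step.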
# Luciferase inh – blocks purified firefly luciferase enzyme activity; Potency, µM (top dose mostly 115 µM), most hits filed as inhibitors; purified P. pyralis luciferase, luminescence, biochemical; hit rate 2.5% among 76,000; P08659; further: nearly all actives have a fitted effect of over 65% in size
#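 Inhibitors were tested against purified firefly luciferase in a biochemical, low-substrate format (both substrates at 10uM) and luminescence measured with a CCD imager.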
# GPT2 inhibitor – inhibitors of human GPT2 alanine aminotransferase; Q8TD30; Recombinant GPT2, coupled pyruvate oxidase/HRP Amplex Red fluorescence; Potency, µM (doses to about 57.7 µM), without a hit: at the top dose activity change, negative = inhibition, most hits filed as inhibitors; hit rate 0.25% among 100,000; AID 1671188; further: nearly all actives have a fitted effect of over 60% in size
#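 Fluorescence of coupled pyruvate oxidase/HRP/Amplex Red system (50uM Amplex, 30 min, dark) reports pyruvate formed by GPT2. Enzyme reaction: 10ng/uL GPT2, 2mM L-alanine, 250uM a-KG, 30 min room temperature, pH 7.5; 50uM AOA control.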
# NPR1 antag – blocks ANP-stimulated signaling of human Npr1 receptor | P16066 | HEK293 hNpr1 GloSensor cGMP, ANP-stimulated luminescence | Potency, µM (series often up to 46.3 µM), for inactives: top-dose activity change, negative = inhibition, most hits filed as inhibitors | hit rate 1.6% among 76,000 | AID 1347048; calls by dose curve; further: nearly all actives have a fitted effect of over 60% in size
# Target sequence (P16066 whole entry, looked up): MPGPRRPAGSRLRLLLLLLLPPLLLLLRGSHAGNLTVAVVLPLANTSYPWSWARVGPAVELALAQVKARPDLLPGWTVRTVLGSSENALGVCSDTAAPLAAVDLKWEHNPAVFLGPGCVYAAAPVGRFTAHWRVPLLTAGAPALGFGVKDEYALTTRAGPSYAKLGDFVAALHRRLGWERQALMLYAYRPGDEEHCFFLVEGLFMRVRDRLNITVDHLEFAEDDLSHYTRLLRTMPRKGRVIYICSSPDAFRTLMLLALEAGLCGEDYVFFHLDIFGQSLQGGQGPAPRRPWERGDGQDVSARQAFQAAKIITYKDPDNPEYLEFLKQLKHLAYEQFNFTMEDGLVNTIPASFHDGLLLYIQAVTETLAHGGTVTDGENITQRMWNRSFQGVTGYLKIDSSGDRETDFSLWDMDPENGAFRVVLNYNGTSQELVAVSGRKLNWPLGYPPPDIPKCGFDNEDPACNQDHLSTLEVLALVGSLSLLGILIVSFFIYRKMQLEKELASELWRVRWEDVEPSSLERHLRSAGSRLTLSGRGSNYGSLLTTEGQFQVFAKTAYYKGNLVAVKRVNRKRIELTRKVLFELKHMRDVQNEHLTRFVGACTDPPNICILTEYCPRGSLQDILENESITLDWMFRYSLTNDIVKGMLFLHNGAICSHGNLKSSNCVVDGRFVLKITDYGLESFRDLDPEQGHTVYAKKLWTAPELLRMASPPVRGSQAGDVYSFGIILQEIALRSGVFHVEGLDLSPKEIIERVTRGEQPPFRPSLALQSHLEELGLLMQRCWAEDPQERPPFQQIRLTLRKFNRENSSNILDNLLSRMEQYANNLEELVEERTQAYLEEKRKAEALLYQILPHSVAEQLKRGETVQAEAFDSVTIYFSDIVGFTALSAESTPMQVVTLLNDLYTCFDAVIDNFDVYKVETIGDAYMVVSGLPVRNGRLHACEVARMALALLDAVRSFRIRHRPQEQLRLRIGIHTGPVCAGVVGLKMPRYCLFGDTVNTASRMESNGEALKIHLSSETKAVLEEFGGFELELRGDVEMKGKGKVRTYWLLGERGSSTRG
#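 Compound pre-incubated 30 min at room temperature on GloSensor-loaded HEK293 cells stably carrying hNpr1 and the pGS-40F cGMP biosensor. Stimulation uses hNppA at 0.1 nM final; luminescence is taken at baseline and 20 min post-agonist.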
# Active calls of the source: *; i = inactive; ? = inconclusive; / = no result shown; ! = not confirmed by another sample; [ ] = dose if it differs, or a comment. Unless noted, the call rests on the fitted dose curve; in most records, active means well fitted curve in the direction sought with a large enough effect; inconclusive means small, poorly fitted or top-dose-only effect, or another doubt; inactive means no such curve, though single readings can be large; an effect the other way counts as inactive or inconclusive. On the % scale 0 is the no-effect control and ±100 the full control effect; potency means the concentration at half of the fitted maximal effect.
SMILES,HEK293 tox,NIH3T3 tox,Luciferase inh,GPT2 inhibitor,NPR1 antag
Cc1nn(-c2ccccc2)c2c1C(C)N(C1CCN(C(=O)c3ccc(F)cc3)CC1)C2=O (configuration not stated),?,35.5µM*!,/,/,/
COc1ccc(-n2nc(C3CCN(Cc4ccc(C#N)cc4)CC3)[nH]c2=O)cc1,22.4µM*,-27.7%,i,0.8%,-58.2%
CC(=O)N1CCCC1C(=O)Nc1ccc(-c2nc3ccccc3o2)cc1 (configuration not stated),?,-7.6%,15.8µM*,i,0.5%
Cc1ccc(NC(=O)N2CCc3c(c4ccccc4n3C)C2)cc1C,44.7µM*,?,?,i,-20.1%
CC1Oc2ccc(NC(=O)c3c(F)cccc3F)cc2CN(Cc2ccc(Cl)cc2)C1=O (configuration not stated),15.8µM*,?,i,i,-27.4%
C=C(C(=O)OC)C1C(O)CC2(C)C(O)CCC(=O)C2C1O (configuration not stated),/,/,/,2.4%,/
Cc1noc(C)c1Cc1ccc(C(=O)N2CCC(C)(c3noc(-c4cccnc4)n3)CC2)o1,?,31.6µM*,i,i,-22.7%
Cc1cc(Cl)ccc1-c1cccc(CN)c1,39.8µM*,31.6µM*,/,-10.0%[88.5 µM],/
COCC(=O)NC[C@@H]1C=C(C)[C@H](Cc2nc3ccc(F)cc3[nH]2)C[C@H]1C(C)C,?,50.1µM*,i,?,-14.6%[70.6 µM]
COc1ccc(Nc2ccnc(N3CCC(C(=O)NC(C)C)CC3)n2)cc1,?,?,/,4.4%,/
COc1ccc(-c2c(C(=O)NCCCc3ccccc3)nc3sccn23)cc1,?,35.5µM*,/,1.5%,/
CC(=O)NC1(C)CN(c2ccc(OC(F)(F)F)cc2)C1,?,?,i,-9.1%[88.5 µM],-12.6%[70.6 µM]
COc1cccc(C(=O)Nc2ccc3c(c2)CN(Cc2cccc(OC)c2OC)C(=O)CO3)c1,44.7µM*,-24.3%,?,i,-2.4%
CC1(C)[C@H](Cc2cc(-c3ccc(F)cc3)on2)C[C@@H]1NCc1cccnc1,?,?,?,-4.0%[88.5 µM],11.2µM*
COc1ccccc1-c1cc(NCc2ccncc2)c2onc(C)c2n1,?,?,i,i,-0.1%[70.6 µM]
Cc1ccsc1CN1CC(N2CC(C(=O)NCc3ccccc3)CC2=O)C1 (configuration not stated),-0.1%,-12.2%,/,2.8%,/
COc1ccc(N2CC3CCC(C2)N3Cc2ccc(NC(C)=O)cc2)cc1,-0.9%,0.9%,/,?,/
CN1CCC2(C1)CN(Cc1ccccc1)c1ccc(C(=O)NCCOc3ccccc3)cc12 (configuration not stated),31.6µM*,?,i,0.4%,0.5%
CC(=O)Nc1ccc(S(=O)(=O)N[C@H]2C[C@@H](c3nc(C)no3)N(C)C2)cc1,-2.9%[172 µM],3.9%[174 µM],i,0.8%[88.5 µM],-1.0%[70.6 µM]
COc1ccc(C(=O)NC2CCN(Cc3ccc(-c4ccsc4)cc3)C2)cc1 (configuration not stated),?,?,/,i,/
Cc1ccc(NC(=O)N2CCC[C@H]2c2nc(-c3ccc(F)cc3)n[nH]2)cc1C,?,28.2µM*,/,i,/
CC1(O)CCCN(Cc2cc3cc4c(cc3nc2-c2ccc(Cl)cc2)OCO4)C1 (configuration not stated),?,?,31.6µM*,0.8%,-2.4%
C#CCNC(=O)c1cc(C(C)(C)C)c2cccn2n1,-29.9%[172 µM],-16.0%[138 µM],/,-15.1%[88.5 µM],/
O=C(O)c1cnc(-c2cc(NCc3ccccn3)nc3[nH]ccc23)c(Cl)c1,-30.8%,-26.7%,39.8µM*,-15.1%,-1.4%
Cc1ccccc1C(=O)NC1CCN(c2ccc3nnc(C)n3n2)C1 (configuration not stated),-11.0%[172 µM],-20.7%[138 µM],/,/,/
Cc1nc(-c2ccc(F)cc2)n(Cc2ccccc2F)c(=O)c1CCO,?,?,i,i,4.6%
O=C(NCC1CCCN(Cc2ncccn2)C1)c1ccc(-c2ccccc2)cc1 (configuration not stated),?,-9.5%,i,?,-1.1%
O=C(NCc1ccccn1)c1nc2sccn2c1-c1ccc(C(F)(F)F)cc1,?,-97.8%,/,i,/

# Bioassay records as filed in PubChem BioAssay.
